# Experimental data as given in PubChem BioAssay.
# “And” between values parts separate entries of the source, which are not always exact repeats. Equal entries are not always repeated. Records with an inconclusive call do not appear. The source made the active and inactive calls.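 How the source made its calls, unless noted: active means thallium flux through the channel raised or lowered by more than 3 SD from vehicle-only wells, actives on both sides; inactive means the rest.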
# Key:
# [1] = compounds altering circadian rhythm period length – cell-based, LOPAC library, luminescence reporter (AID 2774; call rule not given here;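 further: values are relative to mean of DMSO wells on each plate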); details: circadian reporter cells, at 7 µM, actives lie on both sides
# [2] = test system: Hepatitis C virus NS3 helicase; assay: blockers of NS3h binding to ssDNA – biochemical, fluorescence polarization, LOPAC1280 library, primary screen (AID 687035; in the data active means inhibition above about 37%); details: Purified HCV NS3 helicase, Cy5-dT15 ssDNA binding fluorescence polarization; stronger effect = higher value; concentration not given here
# [3] = compounds altering Cy5-DNA-NS3h complex signal – biochemical, LOPAC1280, artefact control for HCV NS3 helicase inhibitor project (AID 687037; call rule not given here); details: Cy5-DNA-NS3h complex fluorescence interference counterscreen
# [4] = viability loss in pontine glioma line – cell-based, JHH-DIPG-1, MIPE4.0, CellTiter-Glo, qHTS, dose response (AID 1347062; cut-off not given, nearly all actives have AC50 up to about 27 µM); details: JHH-DIPG-1 viability, CellTiter-Glo ATP luminescence
# [5] = blockers of cellular phospholipid synthesis – cell-based, LOPAC library, screen 4, primary screen (AID 1347384; call rule not given here); details: animal cells, phospholipid biosynthesis inhibition screen; at 10 µM
# [6] = blockers of polyQ-driven CASP3 activation – cell-based (AID 1583); details: polyglutamine-induced caspase-3 activation, cell assay; stronger effect = higher value;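 tested at 10 µM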
# [7] = yeast 75Q aggregation reduction – 75Q-TubU reporter (AID 1593); details: Yeast 75Q polyglutamine aggregation reporter
# [8] = blockers of cytochrome c efflux from mitochondria – biochemical, purified mitochondria (AID 1603); details: stronger effect = lower value;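 further: mouse liver mitochondria challenged with calcium chloride; signal normalized to the plate average as 100%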
# [9] = polyglutamine aggregate formation blockers (AID 1604); details: polyglutamine-induced protein aggregation inhibition assay; stronger effect = higher value; tested at 2.5 µM
# [10] = glutamate transport activators, MN-1 cells, MN-1 cell line (AID 1612); details: MN-1 motor neuron cells, stronger effect = higher value;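 further: tested at 1 µM final; 0% = mean of DMSO vehicle wells on each plate; positive means more glutamate uptake than control and negative means less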
# [11] = 75Q-TubH aggregate inhibition, S. cerevisiae, yeast (AID 1616); details: S. cerevisiae 75Q-TubH polyglutamine aggregation suppression; stronger effect = higher value
# [12] = compounds altering viability of human ES cells (AID 493140; call rule not given here;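 further: cells exposed to compounds for four days before counting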); details: human embryonic stem cell survival screen; stronger effect = higher value
# [13] = molecular target: NAD(+) hydrolase SARM1 (Homo sapiens) (UniProt Q6SZW1); assay: blocking NAD cleavage by SARM1 SAM-TIR – cell lysate, NAD-Glo luminescence (AID 1508614;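 active means compound whose remaining NAD level is above about 45 nM, limit read from the data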); details: SAM-TIR HEK293T lysate NADase, at 1 µM, stronger effect = higher value
# F380Y/beta4 = assay: BK channel mutant inhibitors and activators – cell-based, U2OS BacMam, thallium flux, beta subunits, selectivity assay, profiling panel (AID 1259406); details: U2OS BacMam BK variants, at 30 µM;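 further: initial slope of Thallos dye fluorescence rise after thallium is added; log ratio against the mean of 0.3% DMSO vehicle wells on the same plate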
# R275C/beta4 = assay: as above; details: U2OS BacMam BK variants, at 30 µM
# R275C/Slo1WT/beta2 = assay: as above; details: U2OS BacMam BK variants, at 30 µM
# [14] = test system: Neuropilin-2 / VEGF-C interaction (human); assay: small molecules blocking Neuropilin-2/VEGF-C interaction – biochemical, microplate binding format, z-score (AID 743281; call rule not given here); details: microplate NRP2/VEGF-C binding assay; stronger effect = lower value
# [15] = viability loss in pontine glioma line – cell-based, SU-DIPG-XXV, MIPE5.0, CellTiter-Glo, qHTS, dose response (AID 1347065; cut-off not given, nearly all actives have AC50 up to about 26 µM;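 further: cells exposed to compound for 48 hours before ATP readout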); details: CellTiter-Glo ATP luminescence
# [16] = growth inhibition of DIPG cells – cell-based, MIPE4.0 library, CellTiter-Glo luminescence, qHTS (AID 1347066; cut-off not given, nearly all actives have AC50 up to about 30 µM;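 further: cells exposed to compound for 48 hours before readout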); details: SU-DIPG-VI viability, CellTiter-Glo ATP luminescence
# [17] = compounds altering HSF1 focus formation in cells – imaging, Selleck Cancer Library (AID 1347162; in the data active means plate-normalised HSF1 focus index below about 0.46); details: human cells, HSF1 nuclear foci imaging, at 10 µM; SSMD: measured here: HSF1 foci SSMD mean; cell count: measured here: cell number; plate-normalised HSF1 focus index: stronger effect = lower value
# Chain of NAD(+) hydrolase SARM1 (Homo sapiens) (Q6SZW1 whole entry, looked up): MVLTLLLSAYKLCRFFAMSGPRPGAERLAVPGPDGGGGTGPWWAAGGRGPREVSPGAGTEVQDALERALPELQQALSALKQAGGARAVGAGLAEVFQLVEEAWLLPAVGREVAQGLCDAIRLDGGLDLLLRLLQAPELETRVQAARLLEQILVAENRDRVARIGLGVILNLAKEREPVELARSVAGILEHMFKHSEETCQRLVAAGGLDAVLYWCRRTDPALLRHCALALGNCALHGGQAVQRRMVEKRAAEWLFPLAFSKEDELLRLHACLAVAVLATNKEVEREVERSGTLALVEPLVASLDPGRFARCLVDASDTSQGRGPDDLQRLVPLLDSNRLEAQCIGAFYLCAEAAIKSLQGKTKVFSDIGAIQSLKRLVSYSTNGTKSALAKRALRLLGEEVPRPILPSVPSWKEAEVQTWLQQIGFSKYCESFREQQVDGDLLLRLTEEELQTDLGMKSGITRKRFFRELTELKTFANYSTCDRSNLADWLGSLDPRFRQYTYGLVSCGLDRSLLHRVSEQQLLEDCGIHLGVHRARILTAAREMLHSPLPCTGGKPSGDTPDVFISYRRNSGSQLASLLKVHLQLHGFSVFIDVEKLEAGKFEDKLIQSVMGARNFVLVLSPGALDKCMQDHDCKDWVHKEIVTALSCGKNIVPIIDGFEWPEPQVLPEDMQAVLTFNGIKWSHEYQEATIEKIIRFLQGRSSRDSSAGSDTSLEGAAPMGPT
smiles,measurement,setting,value
O=c1ccc2ccc(O)c(O)c2o1,period change,[1],0.03 h (inactive)
same,inhibition,[2],0% (inactive)
same,fluorescence ratio (interference),[3],1.1 (inactive)
same,outcome,[4],inactive
same,outcome,[5],inactive
C[N+]1(C)CCCC(OC(=O)C(O)(c2ccccc2)c2ccccc2)C1 (centres undefined),inhibition,[6],-22.1%
same,score,[7],1.26
same,cytochrome c release ratio,[8],1.17
same,inhibition of aggregation,[9],55%
same,glutamate uptake change,[10],-13.3%
same,aggregation suppression score,[11],1.44
same,survival,[12],8 (inactive)
same,remaining NAD,[13],10 nM (inactive)
same,log fold change Tl+ flux,F380Y/beta4,0.0149 (inactive)
same,log fold change Tl+ flux,R275C/beta4,0.0435 (inactive)
same,log fold change Tl+ flux,R275C/Slo1WT/beta2,0.0306 (inactive)
COc1ccc(/C=C/C(=O)Nc2ccccc2C(=O)O)cc1OC,period change,[1],-0.165 h (inactive)
same,inhibition,[2],1% (inactive)
same,fluorescence ratio (interference),[3],1 (inactive)
same,z-score,[14],0.915 (inactive)
same,outcome,[15],inactive
same,outcome,[5],inactive
same,remaining NAD,[13],10 nM (inactive)
same,log fold change Tl+ flux,F380Y/beta4,-0.0244 (inactive)
same,log fold change Tl+ flux,R275C/beta4,-0.0078 (inactive)
same,log fold change Tl+ flux,R275C/Slo1WT/beta2,0.0419 (inactive)
COc1ccc(C[C@H](N)C(=O)N[C@H]2[C@@H](O)[C@H](n3cnc4c(N(C)C)ncnc43)O[C@@H]2CO)cc1,remaining NAD,[13],10 nM (inactive)
Cc1occc(=O)c1O,z-score,[14],-0.38 (inactive)
same,log fold change Tl+ flux,F380Y/beta4,0.0304 (inactive)
same,log fold change Tl+ flux,R275C/beta4,-0.00174 (inactive)
same,log fold change Tl+ flux,R275C/Slo1WT/beta2,0.0112 (inactive)
CC(C(=O)O)c1ccc(-c2ccccc2)c(F)c1 (centres undefined),inhibition,[6],20.8%
same,score,[7],0
same,cytochrome c release ratio,[8],0.68
same,inhibition of aggregation,[9],29%
same,glutamate uptake change,[10],14.1%
same,aggregation suppression score,[11],0.00404
same,survival,[12],4.67 (inactive)
same,z-score,[14],-0.82 (inactive)
same,outcome,[4],inactive
same,outcome,[15],inactive
same,outcome,[16],inactive
same,remaining NAD,[13],10 nM (inactive)
same,log fold change Tl+ flux,F380Y/beta4,0.0328 (inactive)
same,log fold change Tl+ flux,R275C/beta4,0.0279 (inactive)
same,log fold change Tl+ flux,R275C/Slo1WT/beta2,0.0126 (inactive)
CCCCC(=O)N(Cc1ccc(-c2ccccc2-c2nn[nH]n2)cc1)[C@H](C(=O)O)C(C)C,z-score,[14],-0.0697 (inactive)
same,remaining NAD,[13],10 nM (inactive)
same,log fold change Tl+ flux,F380Y/beta4,-0.00671 (inactive)
same,log fold change Tl+ flux,R275C/beta4,0.0104 (inactive)
same,log fold change Tl+ flux,R275C/Slo1WT/beta2,0.0346 (inactive)
C[C@H]1COc2c(N3CCN(C)CC3)c(F)cc3c(=O)c(C(=O)O)cn1c23,z-score,[14],-0.188 (inactive)
same,outcome,[4],inactive
same,outcome,[15],inactive
same,outcome,[16],inactive
same,remaining NAD,[13],10 nM (inactive)
same,log fold change Tl+ flux,F380Y/beta4,-0.0339 (inactive)
same,log fold change Tl+ flux,R275C/beta4,-0.0147 (inactive)
same,log fold change Tl+ flux,R275C/Slo1WT/beta2,0.0224 (inactive)
CC[C@H]1OC(=O)[C@H](C)[C@@H](O[C@H]2C[C@@](C)(OC)[C@@H](O)[C@H](C)O2)[C@H](C)[C@@H](O[C@@H]2O[C@H](C)C[C@H](N(C)C)[C@H]2O)[C@](C)(OC)C[C@@H](C)C(=O)[C@H](C)[C@@H](O)[C@]1(C)O,z-score,[14],-0.251 (inactive)
same,outcome,[4],inactive
same,outcome,[16],inactive
same,remaining NAD,[13],10 nM (inactive)
same,log fold change Tl+ flux,F380Y/beta4,0.00789 (inactive)
same,log fold change Tl+ flux,R275C/beta4,-0.0137 (inactive)
same,log fold change Tl+ flux,R275C/Slo1WT/beta2,-0.00092 (inactive)
CC(C)NCC(O)COc1cccc2ccccc12 (centres undefined),inhibition,[6],-12.7%
same,score,[7],1.12
same,cytochrome c release ratio,[8],1.04
same,inhibition of aggregation,[9],62.1%
same,glutamate uptake change,[10],4.46%
same,aggregation suppression score,[11],0.965
same,period change,[1],-0.115 h (inactive)
same,survival,[12],5.92 (inactive) and 9.92 (inactive) and 3.58 (inactive)
same,inhibition,[2],-4% (inactive)
same,fluorescence ratio (interference),[3],1 (inactive)
same,outcome,[5],inactive
same,remaining NAD,[13],10 nM (inactive)
same,log fold change Tl+ flux,F380Y/beta4,0.0503 (inactive)
same,log fold change Tl+ flux,R275C/beta4,0.00549 (inactive)
same,log fold change Tl+ flux,R275C/Slo1WT/beta2,-0.0153 (inactive)
CC1=C(/C=C/C(C)=C/C=C/C(C)=C\C(=O)O)C(C)(C)CCC1,period change,[1],0.45 h (inactive)
same,survival,[12],10.8 (inactive) and 52.6 (inactive)
same,inhibition,[2],1% (inactive)
same,fluorescence ratio (interference),[3],0.9 (inactive)
same,outcome,[4],inactive
same,AC50,[15],6.61 µM (active)
same,outcome,[16],inactive
same,outcome,[5],inactive
same,remaining NAD,[13],10 nM (inactive)
same,log fold change Tl+ flux,F380Y/beta4,-0.0711 (inactive)
same,log fold change Tl+ flux,R275C/beta4,0.00975 (inactive)
same,log fold change Tl+ flux,R275C/Slo1WT/beta2,0.0252 (inactive)
COc1ccc(-c2cc(=O)c3c(OC)c(OC)c(OC)c(OC)c3o2)cc1OC,z-score,[14],0.248 (inactive)
same,log fold change Tl+ flux,F380Y/beta4,-0.0316 (inactive)
same,log fold change Tl+ flux,R275C/beta4,-0.242 (active)
same,log fold change Tl+ flux,R275C/Slo1WT/beta2,-0.0213 (inactive)
COC(=O)[C@H](c1ccccc1Cl)N1CCc2sccc2C1,inhibition,[6],62%
same,score,[7],1.18
same,cytochrome c release ratio,[8],0.98
same,inhibition of aggregation,[9],77.8%
same,glutamate uptake change,[10],-7.57%
same,aggregation suppression score,[11],1.88
same,outcome,[4],inactive
same,outcome,[15],inactive
same,outcome,[16],inactive
same,remaining NAD,[13],10 nM (inactive)
same,log fold change Tl+ flux,F380Y/beta4,0.0282 (inactive)
same,log fold change Tl+ flux,R275C/beta4,-0.038 (inactive)
same,log fold change Tl+ flux,R275C/Slo1WT/beta2,-0.0324 (inactive)
CN(C)c1nc(N(C)C)nc(N(C)C)n1,inhibition,[6],-2.79%
same,score,[7],1.33
same,cytochrome c release ratio,[8],1.53
same,inhibition of aggregation,[9],78.1%
same,glutamate uptake change,[10],20.9%
same,aggregation suppression score,[11],1.21
same,period change,[1],-0.095 h (inactive)
same,survival,[12],2.92 (inactive)
same,inhibition,[2],0% (inactive)
same,fluorescence ratio (interference),[3],0.9 (inactive)
same,outcome,[4],inactive
same,outcome,[15],inactive
same,SSMD,[17],0.836
same,cell count,[17],7300
same,plate-normalised HSF1 focus index,[17],1.03 (inactive)
same,outcome,[5],inactive
same,remaining NAD,[13],10 nM (inactive)
same,log fold change Tl+ flux,F380Y/beta4,0.0174 (inactive)
same,log fold change Tl+ flux,R275C/beta4,-0.000902 (inactive)
same,log fold change Tl+ flux,R275C/Slo1WT/beta2,0.0129 (inactive)
CNCCC(Oc1ccc(C(F)(F)F)cc1)c1ccccc1 (centres undefined),period change,[1],-0.16 h (inactive)
same,survival,[12],3.58 (inactive)
same,inhibition,[2],-3% (inactive)
same,fluorescence ratio (interference),[3],1 (inactive)
same,outcome,[5],inactive
same,remaining NAD,[13],10 nM (inactive)
same,log fold change Tl+ flux,F380Y/beta4,0.225 (active)
same,log fold change Tl+ flux,R275C/beta4,0.301 (active)
same,log fold change Tl+ flux,R275C/Slo1WT/beta2,0.0335 (inactive)
